Inconclusive results are not listed. A call without a number means that no potency is given here. Active and inactive are the calls of the source. Calls come from the whole dose curve; as a rule, active = well fitted inhibition curve with a large enough effect in the repeat runs; inconclusive = weak or mixed curves; inactive = flat fitted curve, though single readings scatter.

In this experiment the target is Luciferin 4-monooxygenase (Photinus pyralis) (UniProt P08659). The experiment is described as follows: qHTS assay to identify small molecule inhibitors of firefly luciferase (AID 1224835). Note: nearly all actives have a fitted effect of over 25% in size. Particulars: purified P. pyralis luciferase, luminescence inhibition; series mostly up to 115 µM. The source says: U.S. Tox21 Program National Center for Advancing Translational Sciences [NCATS] NIH Chemical Genomics Center [NCGC] U.S. Environmental Protection Agency [EPA] National Institutes of Environmental Health Sciences [NIEHS] National Toxicology Program [NTP] U.S. Food and Drug Administration [FDA] Tox21 Assay Overview: Firefly (Photinus pyralis) luciferase is one of the most commonly used transcriptional reporters. Firefly luciferase reporter-gene assays are generally considered one of the most sensitive assay types (Wood, 1995; Wood, 1998). However, it was initially observed, in 1991, by Thompson et al., that compounds that resemble the substrates of firefly luciferase (FLuc) can act as competitive inhibitors of the enzyme, and that these compounds, upon interaction with luciferase in the cell, can actually stabilize the protein and increase its half-life. Previous profiling work by other groups to determine the prevalence of compounds that affect FLuc enzymatic activity (PubChem AID 411) identified that ~3% of the MLSMR library (then at ~72K) inhibited FLuc. […] Thus the Tox21 10K library is profiled for activity against FLuc using a biochemical assay of purified FLuc and KM concentrations of FLuc substrates (D-luciferin and ATP).
Chain of Luciferin 4-monooxygenase (Photinus pyralis) (P08659 whole entry, looked up): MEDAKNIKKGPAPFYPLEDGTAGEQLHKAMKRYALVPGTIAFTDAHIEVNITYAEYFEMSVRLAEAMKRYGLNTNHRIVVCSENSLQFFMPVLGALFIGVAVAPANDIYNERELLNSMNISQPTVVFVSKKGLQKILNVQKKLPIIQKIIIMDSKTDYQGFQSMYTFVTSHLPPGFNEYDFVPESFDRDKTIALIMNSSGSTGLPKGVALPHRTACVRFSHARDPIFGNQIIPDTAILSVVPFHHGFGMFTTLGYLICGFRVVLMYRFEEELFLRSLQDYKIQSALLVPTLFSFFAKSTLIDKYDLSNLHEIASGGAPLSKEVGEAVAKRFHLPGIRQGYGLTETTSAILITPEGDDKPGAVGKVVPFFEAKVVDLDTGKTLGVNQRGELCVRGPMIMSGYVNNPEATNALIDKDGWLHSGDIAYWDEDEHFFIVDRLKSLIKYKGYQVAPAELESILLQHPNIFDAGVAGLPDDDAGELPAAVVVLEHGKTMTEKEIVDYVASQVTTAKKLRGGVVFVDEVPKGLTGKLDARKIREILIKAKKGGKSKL
These assay plates were then treated with 23nL of compound or DMSO using a Kalypsys pin tool, which allows for delivery of a 6-point interplate titration of each compound to the assay plate (quantitative HTS.) 1 uL of firefly luciferase mix (containing 50 mM Tris acetate, pH 7.6, 0.04 uM P. pyralis luciferase, 0.01% Tween, 0.05% BSA and dH2O) was then delivered by FRD to each well. Luciferase activity was then measured using a ViewLux CCD imager.
(In general: Quantitative high-throughput screening tests each substance at several concentrations.)
On to `Cc1ccc(C(C)NC(=O)[C@@H](NC(=O)OC(C)C)C(C)C)cc1` (stereo not given in full), for which the Potency result was “inactive”.

Regarding `CC1OCCC1=O` (stereo not given), the Potency entry is “inactive”.

Consider `Cc1ccc(N)cc1S(=O)(=O)O`, for which the Potency entry was “inactive”.

Regarding `CC1=C(C(=O)O)N2C(=O)[C@@H](NC(=O)[C@H](N)c3ccccc3)[C@H]2SC1`, the Potency entry is “inactive”.

With `CCO[Si](CC)(OCC)OCC`, the Potency result was “inactive”.

Turning to `CCC(=O)CC`, the Potency result is “inactive”.

With `C=C(C)[C@@H]1CC=C(C)CC1`, the Potency result was “inactive”.

Regarding `Cc1cc(-c2ccccc2)nnc1NCCN1CCOCC1`, the Potency result is “inactive”.

In the case of `COc1nc(N)nc2nc[nH]c12`, the Potency result was “inactive”.

Consider `COC(C)(OC)OC`, for which the Potency result is “inactive”.

`O=C1NC(c2ccccc2)(c2ccccc2)C(=O)N1COP(=O)(O)O`: the Potency result is “inactive”.

With `CCCCCCCCCCCCCCC(=O)NC(CO)CCCCCCCCCCCCCC` (stereo not given), the Potency result was “inactive”.

For `COC(=O)CCCCC(=O)O`, the Potency result was “inactive”.

In the case of `CCNC(=O)NCc1cccc(Cl)c1`, the Potency result was “inactive”.

As for `O=C(O)CNC(=O)CNC(=O)CNC(=O)CSC(=O)c1ccccc1`, the Potency result was “inactive”.

For the compound `CCC(C)OC(C)CC` (stereo not given), the Potency result was “inactive”.

With `CC1(C)Oc2ccc(C#N)cc2[C@@H](N2CCCC2=O)[C@@H]1O`, the Potency result was “inactive”.

For the compound `CCN(CC)CCN`, the Potency result was “inactive”.

Turning to `C/C=C(\C)C(=O)OCCc1ccccc1`, the Potency is 7.1 µM (active).

With `O=C(Cl)c1ccccc1[N+](=O)[O-]`, the Potency entry is “inactive”.

Consider `OCCN1CCOCC1`, for which the Potency entry is “inactive”.

On to `CC(C)C1OCCN1CCOC(=O)NCCCCCCNC(=O)OCCN1CCOC1C(C)C` (stereo not given), for which the Potency entry was “inactive”.

On to `c1ccc(B(c2ccccc2)c2ccccc2)cc1`, for which the Potency was 31.7 µM (active).

Regarding `CC(=O)CC(=O)Nc1ccc(C)cc1C`, the Potency entry is “inactive”.

`CC(=O)OCC(=O)Nc1cc(C#N)cc(NC(=O)COC(C)=O)c1Cl`: the Potency result was “inactive”.

For the compound `CNCCS(=O)(=O)O`, the Potency result was “inactive”.

On to `CCCCCCCCCCCCCBr`, for which the Potency entry is “inactive”.

Consider `CC(C)Cn1cnc2c1c(=O)n(C)c(=O)n2C`, for which the Potency result was “inactive”.

For `CCOC(=O)CC1(C)OCC(C)O1` (stereo not given), the Potency entry is “inactive”.

Take `c1ccc(-c2nn[nH]n2)cc1`: the Potency entry is “inactive”.

As for `N#CCC(=O)NN`, the Potency result was “inactive”.

As to `CC(O)COC(C)(C)C` (stereo not given), the Potency result is “inactive”.

As for `CC(C)COC(=O)c1ccccc1`, the Potency result was “inactive”.

For the compound `Cc1cccc(Cl)c1`, the Potency entry is “inactive”.

As to `CCO`, the Potency result was “inactive”.

Turning to `Cc1ncc([N+](=O)[O-])n1CC(C)O` (stereo not given), the Potency entry was “inactive”.

As for `COc1c2occc2c(OC)c2c(=O)cc(C)oc12`, the Potency result was “inactive”.

Regarding `OC1(c2ccc(Cl)cc2)CCNCC1`, the Potency result is “inactive”.

As for `CCCc1ccc(O)cc1`, the Potency result is “inactive”.

Take `CCCCCC(C)O` (stereo not given): the Potency entry was “inactive”.

The values are drawn from PubChem BioAssay (Tox21).
